Laboratory results published in PubChem BioAssay AID720697 (Broad Institute, 2013).
Entries with a potency or affinity are not part of this list. Records with an inconclusive call do not appear. The source made the active and inactive calls.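 The calls were made as follows: active = signal loss with fitted half-maximal concentration at or below twice the top valid tested dose in every test run; inconclusive = runs disagree, flat 30 to 70% signal loss, or poor fit; inactive = all runs flat, opposite direction, or potency beyond limit.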

assay: HEK293T cytotoxicity, dose response, cytotoxicity control for miR-122 modulator project, cell-based, inhibitor set, cherry-pick, set 2 (AID 720697); conditions: HEK293T viability, CellTiter-Glo luminescence, 48 h; series mostly up to 26 µM;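 also: 0% = median of neutral control wells and -100% = MG132 positive control wells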

Row | SMILES | outcome | activity change, negative = cytotoxicity
1 | Cc1ccc(C(=O)n2nc(-c3ccccc3)nc2NCc2ccco2)cc1 | inactive | 
2 | CCN(C[C@@H]1[C@@H](c2ccccc2)[C@@H](CO)N1S(C)(=O)=O)C(=O)C1CC1 | inactive | 
3 | COC(=O)C[C@@H]1CC[C@@H]2[C@H](COc3ccc(NC(=O)c4cc(F)cc(F)c4)cc3C(=O)N2C)O1 | inactive | 
4 | CN(C[C@H]1N[C@@H](CO)[C@@H]1c1ccc(C2=CCCC2)cc1)C(=O)c1ccc(F)cc1 | inactive | 
5 | CC(=O)c1ccc(Nc2nc3ccc(C)cc3n3cnnc23)cc1 | inactive | 
6 | C[C@H]1CN([C@@H](C)CO)C(=O)c2cc(-c3ccc(C#N)cc3)cnc2O[C@H]1CN(C)C(=O)Nc1ccc(C(F)(F)F)cc1 | inactive | 
7 | C/C=C/c1ccc2c(c1)O[C@@H](CN(C)CC1CCCC1)[C@H](C)CN([C@@H](C)CO)S2(=O)=O | inactive | 
8 | Cc1cc(C)n(C(=O)Cn2nc(C)c(Br)c2C)n1 | inactive | 
9 | C/C=C/c1ccc([C@@H]2[C@@H](CO)N(Cc3ccccn3)[C@H]2CNC(=O)CC)cc1 | inactive | 
10 | O=C(NC[C@H]1N[C@H](CO)[C@@H]1c1ccc(-c2ccccc2F)cc1)c1ccccc1 | inactive | 
11 | CN1C(=O)c2cc(NC(=O)c3cccc(F)c3)ccc2OC[C@@H]2O[C@H](CC(=O)NC3CCC3)CC[C@@H]21 | inactive | 
12 | CC(=O)N1[C@H](CO)[C@@H](c2ccccc2)[C@H]1CN(CC(C)C)C(=O)c1ccccn1 | inactive | 
13 | C/C=C/c1ccc([C@@H]2[C@@H](CO)N(C(=O)Cc3cccnc3)[C@H]2CNC(C)=O)cc1 | inactive | 
14 | COc1cccc(CNC(=O)C[C@@H]2CC[C@H]3[C@H](COc4ccc(NS(=O)(=O)c5ccccc5F)cc4C(=O)N3C)O2)c1 | inactive | 
15 | Cc1onc(-c2ccccc2)c1C(=O)NCc1ccccn1 | inactive | 
16 | COc1cccc(COc2cc3ccccc3nc2C)c1 | inactive | 
17 | C[C@@H]1CN([C@H](C)CO)C(=O)c2cc(-c3cncnc3)cnc2O[C@H]1CN(C)Cc1ccc(Oc2ccccc2)cc1 | inactive | 
18 | CNC(=O)C[C@H]1CC[C@@H]2[C@H](COc3ccc(NC(=O)Nc4ccccc4OC)cc3C(=O)N2C)O1 | inactive | 
19 | C[C@@H]1CN([C@@H](C)CO)S(=O)(=O)c2ccc(-c3ccccc3)cc2O[C@@H]1CN(C)C(=O)c1ccc2c(c1)OCO2 | inactive | 
20 | CCC(=O)N1[C@H](CN(CC)C(=O)c2ccccc2)[C@@H](c2ccccc2)[C@@H]1CO | inactive | 

Row | SMILES | outcome | activity change, negative = cytotoxicity
21 | CO[C@H]1CN(C)C(=O)c2cc(NC(=O)c3cccc(Oc4ccccc4)c3)ccc2OC[C@@H](C)NC[C@H]1C | inactive | 
22 | CCOc1ccc(CCNC(=O)C2CCN(S(=O)(=O)N3CCC(C)CC3)CC2)cc1OCC | inactive | 
23 | O=C(c1cccnc1)N1C[C@H]2[C@@H](c3ccccc31)[C@H](CO)N2C(=O)Nc1ccccc1 | inactive | 
24 | CN1C(=O)c2cc(NC(=O)Cc3ccccc3)ccc2OC[C@H]2O[C@@H](CC(=O)NCc3ccc(Cl)cc3)CC[C@@H]21 | inactive | 
25 | CCOc1cc(C(=O)NC(C)COC)cc(OCC)c1OCC (centres undefined) | inactive | 
26 | C/C=C/c1ccc([C@H]2[C@@H](CNC(=O)c3ccncc3)N(C(=O)CC)[C@H]2CO)cc1 | inactive | 
27 | Cc1cc(C)c2c(c1)/C(=C/C(=O)c1ccc(Br)s1)C(=O)N2 | inactive | 
28 | C[C@H](CO)N1C[C@H](C)[C@H](CN(C)CC2CCCCC2)OCCCC[C@H](C)Oc2ccc(NC(=O)Nc3cccc4ccccc34)cc2C1=O | inactive | 
29 | COc1cc(N)c(Cl)cc1NC(=O)c1ccccc1 | inactive | 
30 | CNC(=O)C[C@@H]1CC[C@@H]2[C@@H](COc3ccc(NC(=O)c4cccc(OC)c4)cc3C(=O)N2C)O1 | inactive | 
31 | CCNC(=O)Nc1ccc2c(c1)C(=O)N(C)[C@H]1CC[C@H](CC(=O)NCc3ccccc3F)O[C@H]1CO2 | inactive | 
32 | Cc1ccccc1-c1ccc2c(c1)O[C@@H](CN(C)C(=O)Nc1ccc(F)cc1)[C@@H](C)CN([C@@H](C)CO)S2(=O)=O | inactive | 
33 | CCS(=O)(=O)Nc1ccc2c(c1)C(=O)N(C)[C@@H]1CC[C@@H](CC(=O)NCCCN3CCOCC3)O[C@@H]1CO2 | inactive | 
34 | CNC(=O)c1nc(C)n(-c2cc(Cl)cc(Cl)c2)n1 |  | 4.99% [at 6 µM] (inactive)
35 | O=C(COC(=O)c1ccccc1)Nc1cc(Cl)ccc1Oc1ccccc1 | inactive | 
36 | C[C@@H]1CN([C@H](C)CO)C(=O)c2cc(-c3cccc(C#N)c3)cnc2O[C@H]1CN(C)C(=O)C1CCC1 | inactive | 
37 | CCCNC(=O)N1C[C@@H]2[C@H](c3ccccc31)[C@@H](CO)N2C(=O)C1CCOCC1 | inactive | 
38 | Cc1ccc(-c2nnn(CC(=O)N(CC(=O)NCC3CCCO3)c3ccccc3)n2)o1 (centres undefined) | inactive | 
39 | O=C(Nc1ccc(F)cc1)N1C[C@H]2[C@@H](c3ccccc31)[C@H](CO)N2C(=O)c1ccncc1 | inactive | 
